Screening results from PubChem.
G9a inh: blocks human histone lysine methyltransferase G9a; Q96KQ7; G9a H3K9 monomethylation, AlphaScreen, 2 h; Potency, µM (series often up to 102 µM), without a hit: top-dose activity, negative = inhibition, most hits filed as inhibitors; 350,000 compounds, 8.8% hits; also: potency is read from the fitted curve at half-maximal effect; nearly all actives have a fitted effect of over 75% in size
Target sequence (Q96KQ7 913-1193 limits assumed): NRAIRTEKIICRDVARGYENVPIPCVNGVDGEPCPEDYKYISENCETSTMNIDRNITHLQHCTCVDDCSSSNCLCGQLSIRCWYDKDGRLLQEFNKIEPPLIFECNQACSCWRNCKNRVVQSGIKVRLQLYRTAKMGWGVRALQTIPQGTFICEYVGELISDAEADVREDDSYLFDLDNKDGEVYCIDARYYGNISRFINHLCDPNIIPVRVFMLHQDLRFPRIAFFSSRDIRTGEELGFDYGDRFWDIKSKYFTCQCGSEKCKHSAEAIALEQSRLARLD
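AlphaScreen read-out: biotin-H3K9 peptide (500 nM) methylation by 20 nM enzyme with 20 uM SAM, 2 h at room temperature after 15 min compound preincubation; anti-monomethyl H3K9 antibody plus donor/acceptor beads, 10 min dark.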
Tau fluor counter: counter-screen for tau fibril formation inhibitors; AID 1463; tau K18 P301L Alexa594 fluorescence, heparin fibrillization; Potency, µM (doses to about 57.7 µM), without a hit: at the highest dose activity change, negative = decrease; 280,000 compounds, 0.93% hits; also: potency is read from the fitted curve at half-maximal effect; nearly all actives have a fitted effect of over 55% in size
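Human tau K18 P301L (15 uM unlabeled, 0.24 uM Alexa 594-labeled) in 100 mM sodium acetate pH 7 with 20 uM heparin, 6 hr at 37 C. ThT 30 uM added, 1 hr ambient; Alexa 594 FP and total fluorescence read at 555/632 nm.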
Tau fibril FP: blocks human tau fibril formation measured by polarization; K18 P301L tau heparin fibrillization, Alexa594 FP, 6 h; Potency, µM (series often up to 57.7 µM), for inactives: at the top dose activity, negative = inhibition, hits mostly inhibitors; 280,000 compounds, 0.39% hits; AID 1468; also: potency is read from the fitted curve at half-maximal effect; nearly all actives have a fitted effect of over 55% in size
Target sequence (P10636 561-689 P618L limits assumed): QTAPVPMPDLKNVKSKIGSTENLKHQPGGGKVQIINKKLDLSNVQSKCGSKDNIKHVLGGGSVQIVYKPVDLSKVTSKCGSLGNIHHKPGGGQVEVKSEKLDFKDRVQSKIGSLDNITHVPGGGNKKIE
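Read-out: fluorescence polarization of Alexa 594-labeled tau (0.24 uM), 555 nm excitation, 632 nm emission. Mixtures held 15 uM unlabeled K18 P301L, compound and 20 uM heparin, pH 7 acetate buffer, incubated 6 hr at 37 C.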
Tau fibril ThT: tau fibrillization inhibition (ThT binding); P10636; recombinant tau K18 P301L (four-repeat tau fragment), heparin-induced fibrillization, ThT fluorescence; Potency, µM (series often up to 57.4 µM), for inactives: top-dose activity, negative = inhibition, most hits filed as inhibitors; 270,000 compounds, 2.1% hits; also: potency is read from the fitted curve at half-maximal effect; nearly all actives have a fitted effect of over 55% in size
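Recombinant human tau K18 fragment […] carrying P301L, 15 uM unlabeled plus 0.24 uM Alexa 594-labeled, was fibrillized with 20 uM heparin in 100 mM sodium acetate pH 7 for 6 hr at 37 C; 30 uM ThT fluorescence read after 1 hr.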
Sfp inh: blocks B. subtilis Sfp PPTase activity; Potency, µM, for the others: largest response in the series, negative = inhibition, usual class: inhibitors; Q9F4F7; Biochemical Sfp PPTase activity, qHTS; 310,000 compounds, 3.5% hits;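 also: the enzyme is Sfp with the accession as filed and its product quenches rhodamine fluorescence; potency is read from the fitted curve at half-maximal effect; 0% = enzyme reaction without inhibitor and -100% = no enzyme wells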
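Sfp 15 nM + cpd, 15 min RT; start w/ rhodamine-CoA 5 uM, BHQ-2-YbbR 12.5 uM (final); 50 mM Hepes pH 7.6, 10 mM MgCl2, 0.01% NP-40, 0.01% BSA; read 525/598 nm at 0 and 30 min.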
FBPA coupling cs: coupling enzyme interference in Giardia aldolase counter-screen; coupling enzyme system counterscreen, AmpLite Red fluorescence; activity change, negative = inhibition, % at 58.2 µM, hits read low; 290,000 compounds, 0.67% hits; AID 2472; in the data active = activity change below about -30%
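Final compound at 57.5 uM, incubated 10 min at RT with coupling enzyme reagent (glyceraldehyde-3-phosphate), then 20 min with substrate and AmpLite Red detection. Fluorescence read at 525/598 nm; tests interference with the coupling assay, not aldolase inhibition.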
* marks the source's active call; other numbers are inactive results; ? = inconclusive; . = not tested or not shown; [ ] = dose if it differs, or a comment. This is a sample that favours compounds with a hit; in the whole collection about 11% have one here. Unless noted, calls follow the shape of the dose curve; as a rule, active = well fitted curve in the direction sought with a large enough effect; inconclusive = small, poorly fitted or top-dose-only effect, or another doubt; inactive = no such curve, though single readings can be large; an effect the other way counts as inactive or inconclusive. Unless noted, % is scaled to controls: 0 for no effect and ±100 for the full control effect.

SMILES | G9a inh | Tau fluor counter | Tau fibril FP | Tau fibril ThT | Sfp inh | FBPA coupling cs
COc1ccc(OC)c(NC(=O)NC2CCCc3ccccc32)c1 (centres undefined) | 46% | . | . | . | 33% | -2
CCCC[C@@H]1CCCO[C@@](C(=O)NCCOC)(C(F)(F)F)C1 | . | . | . | . | 5% | 0
CC(C)(C)n1cnc2cc(NC(=O)c3cccs3)ccc21 | 40µM* | -19% | -3% | ? | -7% | 1
O=C(Cn1c(=O)n(CCCS(=O)(=O)C2CCCCC2)c(=O)c2ccccc21)Nc1ccc(F)c(Cl)c1 | 2%[59 µM] | -19% | ? | -1% | . | .
S=c1[nH]nc(-c2ccc(Cl)cc2)n1Cc1ccccc1 | 1.4µM* | -15% | 11% | ? | -3% | 3
N/C(=N\OC(=O)c1ccc([N+](=O)[O-])cc1Cl)c1ccccn1 | 20µM* | . | . | . | 3% | -1
CC1CCCN(S(=O)(=O)c2cccc3nonc23)C1 (centres undefined) | 18% | . | . | . | 15% | .
C=CCc1ccc(OCCCCCN2CCOCC2)c(OC)c1 | 13µM* | -20% | -1% | -11% | -21% | 2
CC(=O)N[C@@H](Cc1c[nH]c2ccccc12)C(=O)NC1CC1 | 85% | . | . | . | 3% | -1
Cc1ccc(Cl)cc1N(C)C(=O)c1cnc(N2CCOCC2)c2ccccc12 | 12%[59 µM] | -9% | 1% | -6% | . | .
CC#C[C@]1(O)CC[C@H]2[C@@H]3CCC4=CC(=O)CCC4=C3[C@H](c3ccc(N(C)C)cc3)C[C@@]21C | . | -21% | 4% | -17% | -8% | 1
OC[C@@H]1[C@@H](c2ccccc2)C(c2ccccc2)=NN1c1ccccc1 | 54% | 13µM*[quencher] | ? | ? | 14% | 0
c1ccc(Cn2nnnc2C(c2ccncc2)N2CCOCC2)cc1 (centres undefined) | 2% | 0% | 2% | 4% | 5% | -1
COc1ccc(C(C(=O)NCC2CCCO2)N(C(=O)CNC(=O)c2cccs2)c2ccccc2C)cc1OC (centres undefined) | -2% | 0% | 3% | -6% | 18% | 3
CCN(CC(=O)Nc1c(F)cccc1F)C(=O)c1cccc(-n2cccc2)c1 | 22%[2.33 µM] | . | . | . | . | .
CCOC(=O)CSc1c(-c2ccc(Cl)cc2)[nH]c2ccccc12 | -12%[59 µM] | 11µM*[quencher] | ? | -2% | 17% | -11
Cc1ccc(CNC(=O)c2cc3c(=O)n4cccc(C)c4nc3s2)cc1 | -6%[59 µM] | -10% | -10% | 0% | . | .
COc1ccc(CCN2C(=O)CN(C3CCCCCC3)C(=O)C2c2ccc(C)cc2)cc1OC (centres undefined) | -23%[59 µM] | -5% | 0% | -9% | . | .
Cc1ccc(/C=N/Nc2cc(C)nc(NCc3ccccc3)n2)cc1 | 32µM* | ? | ? | ? | 16µM* | -8
Cc1ccc(NC(=O)C2CCN(S(=O)(=O)c3ccc4[nH]c(=O)ccc4c3)CC2)cc1C | -6%[59 µM] | -7% | -4% | -10% | . | .
COCCCn1c(-c2ccccc2Cl)n[nH]c1=S | 2.2µM* | 5% | 1% | -3% | 9% | -2
N#Cc1ccccc1Sc1ccccc1C(=O)NCC(c1ccco1)N1CCCC1 (centres undefined) | 2.8µM* | . | . | . | . | .
CC(Sc1n[nH]c(-c2ccccc2)n1)C(=O)c1c(N)n(C)c(=O)n(C)c1=O (centres undefined) | 50µM* | . | . | . | . | .
Cc1cccc(NC(=O)CN2C(=O)COc3ccc(S(=O)(=O)N4CCC(C)CC4)cc32)c1C | -22%[59 µM] | -4% | -1% | 4% | . | .
COc1cc(C2N(c3ccccc3)CCN2c2ccccc2)cc(OC)c1OC | ? | -16% | -3% | ? | -20% | -36*
SMILES | G9a inh | Tau fluor counter | Tau fibril FP | Tau fibril ThT | Sfp inh | FBPA coupling cs
O=C(O)/C=C/C(=O)Nc1ccccc1C(=O)Nc1ccccc1 | ? | -8% | -7% | -19% | 79µM* | 1
Cc1ccc(SCC(=O)OCC(=O)NCCC2=CCCCC2)cc1 | 12% | . | . | . | . | .
COc1ccc(/C=C/C(=O)c2ccc(O)cc2O)cc1OC | -27%[2.33 µM] | -18% | -14% | 7.1µM* | -37% | 0
CCNc1ncnc2c1nnn2C | 15%[59 µM] | 3% | -4% | 0% | . | .
CCOC(=O)c1cc(C#N)c(=S)[nH]c1C | 10µM* | -8% | ? | -18% | ? | 6
Cc1cccc(C(=O)NC(NC(=S)Nc2ccc(S(N)(=O)=O)cc2)C(Cl)(Cl)Cl)c1 (centres undefined) | ? | 5% | 2% | 10% | -8% | 1
CC(=O)Nc1ccc(C(=O)/C=C/c2ccco2)cc1 | 10µM* | ? | ? | ? | 13µM* | -5
C(=N\Nc1ccccn1)/c1ccc2c(c1)OCCO2 | ? | ? | 5% | ? | -42% | 0
CCN1C(C)=C(C(=O)OC)C(c2ccccc2)N2C(=O)[C@](O)(C(=O)OC)CC(C#N)=C12 (some centres undefined) | . | -11%[11.6 µM] | 3%[11.6 µM] | -12%[11.5 µM] | 26% | -1
Cc1ccc(C(=O)N2CC(=O)Nc3ccc(Br)cc3C2c2ccc(F)cc2)cc1C (centres undefined) | -27%[59 µM] | -14% | -1% | -14% | . | .
CN(CCc1ccccn1)S(=O)(=O)c1ccc(F)cc1 | 7.1µM* | -14% | ? | -5% | -26% | 9
CCCc1nc2nc(C)c(NS(=O)(=O)c3ccc(C(C)(C)C)cc3)c(=O)n2[nH]1 | 79µM* | . | . | . | 6% | 6
CCCOC(=O)Nc1ccc(N2CCCCC2)cc1 | 8.9µM* | -9% | 19% | -5% | -17% | -1
CN1CCC(CNC(=O)Nc2csc3ccccc23)CC1 | . | -19% | 13% | ? | 79µM* | 1
C[C@H]1OC(=O)CC[C@@H]2[C@]1(C)CCC1[C@@]2(C)CC[C@@]2(C)C3CC(C)(C)CC[C@]3(CO)CC[C@]12C (some centres undefined) | . | -2% | -7% | -2% | 22% | -2
O=C(CN1C(=O)C2(OCCO2)c2ccccc21)c1ccc(Br)cc1 | 40µM* | 1% | -2% | 2% | 9% | -1
COc1ccccc1C1C(C(C)=O)=C(O)C(=O)N1CCc1ccccc1 (centres undefined) | 45µM* | 0% | -3% | -13% | 9% | 10
O=S(=O)(Cc1ccco1)Cc1nc(-c2ccc(Cl)cc2)cs1 | . | -17% | -4% | -6% | 25µM* | 1
Cc1ccccc1-c1nn(-c2ccc(F)cc2F)cc1CNCCN(C)C | -5%[59 µM] | -11% | -4% | -17% | -7% | -3
COc1ccc(Cn2nnnc2CN(Cc2cc3ccc(C)cc3[nH]c2=O)C2CCCC2)cc1 | 35µM* | -13% | -4% | ? | 7% | -2
COc1cc2nc(NC(=O)c3ccc(S(=O)(=O)N4CCc5ccccc54)cc3)sc2cc1OC | 6%[59 µM] | ? | -7% | ? | . | .
Cc1cccc(NC(=O)CSc2cc(C(=O)c3nccn3C)c3ccccc3n2)c1 | 13µM* | -18% | -11% | -8% | 15% | -1
O=C(CS(=O)c1ccccc1[N+](=O)[O-])Oc1ccc(Br)cc1 (centres undefined) | . | ? | ? | ? | -6% | 0
CC(=O)N1CCN(S(=O)(=O)c2cccc(C(=O)Nc3ccccc3N3CCCC3)c2)CC1 | 7%[0.501 µM] | . | . | . | . | .
